# Rows were chosen to be rich in hits. Some 19% of all compounds tested hit in one or more screens of this group.
# HepG2 viability – kills HepG2 cells in TGF-b inhibitor counter-screen | HepG2 CAGA-GFP viability, ATP luminescence, 18 h | Potency, µM (series often up to 46.1 µM), inactives show at the top dose activity change, negative = cytotoxicity, most hits filed as cytotoxic | hit rate 0.76% among 410,000; also: potency is read from the fitted curve at half-maximal effect
#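 HepG2 CAGA-GFP cells (1000/well, DMEM with 1% FBS) received compound, then TGF-beta at 500 pg/mL final, and were incubated 18 hours at 37 degrees C. Viability was read by CellTiter-Glo luminescence. Media-only wells were set as complete cell-killing and DMSO as no toxicity.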
# TGFb inhibitor – inhibitors of TGF-b signaling; Potency, µM (doses to about 46.1 µM), for inactives: top-dose activity, negative = inhibition, usual class: inhibitors; HepG2 CAGA-GFP TGF-b/SMAD3 reporter, GFP fluorescence, 18 h; TGF-beta stimulated, 500 pg/mL final; hit rate 1.2% among 410,000; also: potency is read from the fitted curve at half-maximal effect; % is scaled to controls: 0 for no effect and ±100 for the full control effect; nearly all actives have a fitted effect of over 65% in size
#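 Read-out: total well GFP (ex488/em500-530) summed from mean per-cell fluorescence. Cells: HEPG2 CAGA-GFP, 1% FBS DMEM, 18 h at 37 degrees C with 500 pg/mL final TGF-beta. Unstimulated wells served as the full-inhibition control; stimulated DMSO wells = 0%.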
# TDP1 block – inhibitors of human tyrosyl-DNA phosphodiesterase TDP1; Q9NUW8; Potency, µM (titrated, usually from 130 µM), for inactives: at the top dose activity change, negative = inhibition, usual class: inhibitors; hit rate 0.28% among 350,000; recombinant TDP1, AlphaScreen DNA substrate cleavage; also: potency is read from the fitted curve at half-maximal effect; % is scaled to controls: 0 for no effect and ±100 for the full control effect; nearly all actives have a fitted effect of over 40% in size
# Target sequence (Q9NUW8 whole entry, looked up): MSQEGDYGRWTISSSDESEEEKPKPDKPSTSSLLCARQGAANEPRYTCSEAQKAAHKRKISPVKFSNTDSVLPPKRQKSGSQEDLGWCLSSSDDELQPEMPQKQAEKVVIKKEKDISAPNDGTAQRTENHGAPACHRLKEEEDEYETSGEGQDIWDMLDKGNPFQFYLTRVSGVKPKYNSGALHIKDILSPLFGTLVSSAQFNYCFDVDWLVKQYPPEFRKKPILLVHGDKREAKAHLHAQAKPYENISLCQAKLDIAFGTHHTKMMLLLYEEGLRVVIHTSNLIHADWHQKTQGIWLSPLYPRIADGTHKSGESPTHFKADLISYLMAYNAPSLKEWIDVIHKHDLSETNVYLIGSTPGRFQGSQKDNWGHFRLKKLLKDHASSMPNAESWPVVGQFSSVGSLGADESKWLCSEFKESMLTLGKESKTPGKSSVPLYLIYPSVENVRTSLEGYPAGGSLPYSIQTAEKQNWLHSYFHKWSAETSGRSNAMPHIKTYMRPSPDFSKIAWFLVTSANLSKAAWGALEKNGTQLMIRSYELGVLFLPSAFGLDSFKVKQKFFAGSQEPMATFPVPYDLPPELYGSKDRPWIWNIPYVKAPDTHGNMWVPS
#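 E. coli-derived human Tdp1, 1 nM final. Cpd preinc 15 min RT; substrate 15 nM final, 5 min RT; AS bead mix 10 ug/ml final, 10 min RT. Signal loss = tyrosine-FITC cleavage. No-enzyme wells = max signal.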
# TDP1 cell noCPT – qHTS for Inhibitors of human tyrosyl-DNA phosphodiesterase 1 (TDP1): qHTS in cells in absence of CPT | DT40 Tdp1-/- hTDP1 cells, no CPT, ATP luminescence, 48 h | Potency, µM (top dose mostly 46.2 µM), inactives show top-dose activity change, negative = growth inhibition, hits mostly inhibitors | hit rate 15% among 420,000; also: potency is read from the fitted curve at half-maximal effect; % is scaled to controls: 0 for no effect and ±100 for the full control effect; nearly all actives have a fitted effect of over 55% in size
#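 Compound effects on proliferation are scored in DT40 Tdp1-/-;hTDP1 cells in the absence of CPT. ATP levels (CellTiter-Glo luminescence) are recorded after a ≥48 hr, 37 °C incubation.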
# IL-1B inflam inh – inflammasome signaling inhibition, IL-1 beta readout. activity change, % at 57.5 µM. THP-1 LPS/ATP IL-1B secretion, AlphaLISA, 16 h; stronger effect = lower value. hit rate 4.7% among 360,000; in the data active = activity change below about -50%; inconclusive = mostly about -30% to -49%; also: % is scaled to controls: 0 for no effect and ±100 for the full control effect
#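 Secreted IL-1B measured by AlphaLISA bead assay after 16 h compound exposure of THP-1 cells; compounds (final up to 57.5 uM) added 1 h before LPS (250 ng/mL) and ATP (1.25 mM) stimulation; lower signal means less secretion.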
# TDP1 cell CPT – DT40-hTDP1 cell growth loss with CPT; chicken DT40 Tdp1-/-;hTDP1 cells + 20 nM CPT, ATP luminescence, 48 h; Potency, µM (series often up to 46.2 µM), for the others: at the highest dose activity change, negative = growth inhibition, hits mostly inhibitors; hit rate 12% among 420,000; also: potency is read from the fitted curve at half-maximal effect; % is scaled to controls: 0 for no effect and ±100 for the full control effect; nearly all actives have a fitted effect of over 55% in size
#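 Chicken DT40 Tdp1-/- cells stably complemented with human TDP1 were seeded at 400 cells/well in medium containing 20 nM camptothecin, exposed to pin-transferred compounds, and grown at 37 °C for at least 48 hr. Viability was read as ATP luminescence.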
# * marks the source's active call; other numbers are inactive results; ? = inconclusive; . = no result given; [ ] = remark or other dose. Unless noted, calls follow the shape of the dose curve; as a rule, active = well fitted curve in the direction sought with a large enough effect; inconclusive = small, poorly fitted or top-dose-only effect, or another doubt; inactive = no such curve, though single readings can be large; an effect the other way counts as inactive or inconclusive.
SMILES,HepG2 viability,TGFb inhibitor,TDP1 block,TDP1 cell noCPT,IL-1B inflam inh,TDP1 cell CPT
C/C(=N\NC(=O)c1ccc(N/N=C(\C)c2ccc(O)cc2)cc1)c1ccc(O)cc1,11.2µM*,12.6µM*,11.4%,8.2µM*,-25.2,20.6µM*
Cn1c(=O)c2c(nc(NCCCN3CCOCC3)n2Cc2ccc(Cl)cc2Cl)n(C)c1=O,.,.,8.4%,.,.,.
O=C(/C=C/c1cccc([N+](=O)[O-])c1)NC(=S)Nc1cccc(NC(=O)c2ccccc2Cl)c1,9.7%,-4.5%,10.5%,13µM*,?,14.6µM*
O=C(CNCc1ccccc1)Nc1ccc(F)cc1,0.8%,3.5%,.,-10.1%,6.7,-6.8%
O=[N+]([O-])c1cc(-c2nc(-c3ccccc3)no2)ccc1N1CCCCC1,-6.6%,-8.2%,8.6%,?,.,-17.0%
Cc1ccc(N2CCN(C(=O)C3CCC(=O)N(Cc4ccc(Cl)cc4)C3)CC2)c(C)c1 (centres undefined),-42.4%,0.0%,7.0%,18.4µM*,-13.8,18.4µM*
COC(=O)[C@]12CCCCC=C1N(CCC1=CCCCC1)C(=O)[C@H](CC(=O)N1CCCC1)C2,.,.,.,16.4µM*,-3.0,?
Cc1ccc(NC(=S)Nc2ccc(F)cc2)c(C)c1,-24.0%,0.6%,5.4%,-23.9%,-58.8*,-11.0%
CCN(CC)CCCC(C)Nc1nccc2c(Cl)cccc12 (centres undefined),-40.5%,?,.,?,?,20.6µM*
CC(/C=C/c1ccco1)=N\NC(=O)c1cccc(Cl)c1,-5.7%,?,0.0%,?,-1.4,?
Cc1cc(Cl)ccc1NC(=O)c1cc2ccccn2n1,-1.1%,2.5%,2.6%,?,.,?
CC(=O)Nc1cccc(NC(=O)c2ccc([N+](=O)[O-])cc2Cl)c1,-1.9%,7.7%,0.0%,?,3.3,-16.9%
COc1ccc(-c2c3c(=O)n(C)c(=O)n(C)c3c3c(-c4ccccc4)nc4ccccc4n23)cc1,0.0%,1.0%,-2.1%,2.31µM*,.,-2.6%
COCCCc1cc(F)c(S(=O)(=O)N2CCN(S(=O)(=O)c3ccc4c(c3)OCCO4)CC2)cc1F,.,.,0.6%,.,.,.
O=C(C1CCCN(S(=O)(=O)c2ccccc2)C1)N1CCCCCC1 (centres undefined),15.0%,-20.4%,1.3%,16.4µM*,-0.1,-27.1%
Cn1c(=O)[nH]c(=O)c2c1nc(N1CCCCC1)n2CCCSc1nc2ccccc2s1,-6.9%,-14.7%,0.0%,13µM*,?,13µM*
Cc1cc(C)nc(N/N=C/C(Cl)=C/c2ccccc2)n1,-28.3%,1.2%,-1.1%,-22.8%,-50.8*,?
COc1cc(-c2nc3sccn3c2Nc2cccc(C)c2)ccc1O,-25.6%,-17.2%,10.9%,16.4µM*,.,?
CC(C)OCCCN1CN(S(=O)(=O)c2ccccc2)c2nc3ccccc3nc21,-0.4%,22.6%,5.3%,?,-27.0,-13.3%
Cc1cccc(CN2CCN(CC(=O)NCCc3ccc(Cl)cc3)C2=O)c1,-24.5%,?,-2.5%,?,.,-13.0%
CCCC(=O)C1=C(c2ccc(C)c(C)c2)N(C(=O)CCC)n2c(CC)nnc2S1,-27.4%,-16.4%,-10.4%,23.1µM*,.,?
CCOC(=O)C(=Cc1ccc(OCc2ccc([N+](=O)[O-])cc2)c(OC)c1)C(=O)OCC,-71.6%,?,2.1%,14.6µM*,-100.9*,13µM*
Fc1ccc(/C=N/Nc2nccnc2Cl)cc1,10µM*,?,-2.6%,-26.3%,?,-27.1%
CC[C@]12c3[nH]c4ccccc4c3CCN1C(=O)C(CC(=O)NC/C=C(\C)CCC=C(C)C)C[C@@H]2C(=O)N1CCN(C(=O)C2CC2)CC1 (some centres undefined),-2.2%,?,3.4%,14.6µM*,?,20.6µM*
CCOC(=O)N(C)c1c(CC)nc2c(OCc3ccc(Cl)cc3)cccn12,-21.0%,-18.4%,.,14.6µM*,-27.1,20.6µM*
SMILES,HepG2 viability,TGFb inhibitor,TDP1 block,TDP1 cell noCPT,IL-1B inflam inh,TDP1 cell CPT
C/C(=N\Nc1nc2c(s1)CCCC2)c1ccc(Cl)cc1,-21.3%,?,9.3%,8.2µM*,-55.5*,13µM*
C=Cc1ccc(Cn2c(C(=O)O)c(CNCc3ccccc3)c3ccc(C)cc32)cc1,20µM*,?,8.5%,4.61µM*,.,7.31µM*
CCCn1c(N)c(Sc2ccc([N+](=O)[O-])cc2)c(=O)n(CCC)c1=O,-1.5%,10.4%,2.6%,?,-15.7,-14.3%
COc1ccc(C2Nc3ccccc3C(=O)N2Cc2cccc(Cl)c2)cc1COc1ccc(NC(C)=O)cc1 (centres undefined),.,.,1.1%,.,.,.
CC(C)(C)c1ccc(-c2csc(NC(=O)CN3C(=O)NC4(CCCCC4)C3=O)n2)cc1,-6.2%,22.1%,3.9%,9.2µM*,-16.5,10.3µM*
CCCCn1c(N)c(N(CCC(C)C)C(=O)C2CCN(C(=O)c3ccccc3C)CC2)c(=O)[nH]c1=O,-0.4%,?,-2.8%,-3.3%,-3.8,-3.0%
CCNc1ncc2nc(-c3cc(F)cc(F)c3)c(=O)n(Cc3ccc(F)cc3)c2n1,.,.,.,1.4%,.,-3.9%
COc1ccccc1OCC(=O)N1CCC(c2nc3ccccc3o2)CC1,-6.0%,-3.9%,6.8%,?,.,?
O=C(Cc1ccc(S(=O)(=O)N2CCOCC2)s1)Nc1ccccc1Br,30.7%,13.6%,-8.2%,-5.3%,10.9,-4.2%
CCOc1ccccc1/C=N/NC(=O)CSc1n[nH]c(=O)[nH]c1=O,2.2%,5.9%,-4.3%,0.9%,-9.1,-12.1%
O=C(Nc1ccccc1NC(=O)NC1CCCCC1)NC1CCCCC1,-10.9%,-18.4%,7.8%,?,-68.9*,?
Cc1ccccc1OCC(=O)NCC(=O)OCC(=O)c1ccc(Br)cc1,5.0%,16.0%,0.7%,1.8%,.,6.4%

# Screening data from PubChem BioAssay.
